Data on 15 compounds can be found in PubChem BioAssay (NCI).

Where “and” joins values, the source holds several entries; their conditions need not be identical. Identical values can stand only once. About 83,000 compounds went through this panel and 20% of them were active in at least one assay; those are over-represented in the sample as a whole.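 Interpretation: 100, growth as untreated; towards 0, rising growth inhibition; 0, no net growth; 0 to -100, cell death. Compounds scoring below 10 were considered active.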 Calls of active or inactive are those of the source.

The assay deals with MDA-MB-468 breast. In words: NCI-60 one-dose screen, 48 h (100 = growth as untreated, 0 = no growth, -100 = all killed). Particulars: 10 µM unless noted.
On to `Fc1ccc2c(c1)c(-c1nc(-c3c[nH]c4ncccc34)cs1)cn2CCCN1CCOCC1`, for which the growth was 18.3% (inactive). For the compound `CC12CCCC(CC(=O)c3[nH]c4ccccc4c31)C2` (stereo not given), the growth was -47.5% (active). With `COc1ccc(/C=C2\C(=O)N=C3N2NC(c2cc(Br)ccc2O)C=C(C)N3c2ccccc2)cc1` (stereo not given), the growth was 90.7% (inactive). The value for `O=C(/C=C/c1cccs1)c1ccc(Cl)nc1` was 103% (inactive); that for `O=C1CSC(=S)N1CCc1ccc(O)cc1` was 40.5% (inactive); that for `C=C(C)C(=O)O[C@H]1C[C@@]2(C)OC(=CC2=O)/C(CO)=C\[C@H]2OC(=O)C(=C)[C@H]12` was -34% (active).

Consider `COc1cc(/C=C2\CCC/C(=C\c3cc(CN4CCOCC4)c(O)c(OC)c3)C2=O)cc(CN2CCOCC2)c1O`, for which the growth is 31.5% (inactive). Consider `CC[N+](CC)=c1ccc2nc3c(cc(NCc4ccccc4)c4ccccc43)oc-2c1`, for which the growth was -88.7% (active). Regarding `O=[N+]([O-])c1ccc(S(=O)(=O)NN=C2CCCCC2)cc1`, the growth was 115% (inactive). In the case of `C(=C(\C1=NCCN1)n1ccc2ccccc21)/c1ccccc1` it was 96.5% (inactive); in that of `Cc1cccc2ccccc12`, 103% (inactive); in that of `COc1cc(C2C3=C(COC3=O)N(CCO)c3cc4c(cc32)OCCO4)cc(OC)c1OC` (stereo not given), -64.5% (active). On to `CCOC(=O)c1c(C)nc2c(c1N)CC(=O)N2CCc1ccccc1`, for which the growth is 44% (inactive). Regarding `CC(=O)Nc1ccc(OC(C)=O)cc1`, the growth is 5.17% (active) and 92.5% (inactive). For the compound `CCOC(=O)c1cc(C(=O)c2ccc(OC)cc2)n2ccc(/C=C/c3cc[n+](CC(=O)c4ccc(OC)cc4)cc3)cc12`, the growth is -38.2% (active).
